Holding throughout (test): PBM binding z-score (relative to random genomic background probes); higher = stronger binding; sequences stand for … in GC…GCGATTGACAGCGTAGAATGAAGG
Assay [1] concerns FXR:RXRa (NR concentration 270 nM, RXRa partner concentration 90 nM). The method in brief:
(§1)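 Antibodies against each partner of ligand-free nuclear receptor dimers (one per run) detected binding on custom Agilent 4×180K protein-binding microarrays after 1 h incubation. The double-stranded probes had 34-nt variable regions carrying direct-repeat seeds, single-nucleotide variants, half-site ablations and random human genomic background sequences. Binding z-scores, from regression-normalized fluorescence, use the random background probes as reference.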

The subject of assay [2] is LXRa:RXRa (NR concentration 270 nM, RXRa partner concentration 90 nM). The method in brief: as §1
Assay [3] deals with LXRa homodimer (NR concentration 270 nM). The method in brief: as §1
Assay [4] has as its system LXRb:RXRa (NR concentration 270 nM, RXRa partner concentration 90 nM). The method in brief:
as §1

Assay [5] has as its system LXRb homodimer (NR concentration 270 nM). The method in brief: as §1
Assay [6] has as its system PPARa:RXRa (NR concentration 270 nM, RXRa partner concentration 90 nM). The method in brief:
as §1

The test system of assay [7] is PPARg:RXRa (NR concentration 180 nM, RXRa partner concentration 90 nM). The method in brief: as §1
Assay [8] relates to PPARg:RXRa 270nM:90nM, anti-RXR (NR concentration 270 nM, RXRa partner concentration 90 nM). The method in brief:
as §1

In assay [9] the test system is PPARg:RXRa 30nM:10nM, anti-RXR (NR concentration 30 nM, RXRa partner concentration 10 nM). The method in brief:
as §1

For assay [10], the system named is PPARg:RXRa 90nM:30nM, anti-RXR (NR concentration 90 nM, RXRa partner concentration 30 nM). The method in brief:
as §1

Assay [11] concerns PPARg:RXRa DBDmut IVT, anti-RXR (DBD mutation: RXRa K156A/R161A, NR concentration 270 nM, RXRa partner concentration 90 nM). The method in brief:
as §1

For assay [12], the system named is PPARg:RXRa IVT, anti-PPARg (NR concentration 270 nM, RXRa partner concentration 90 nM). The method in brief: as §1
Assay [13] deals with PPARg DBDmut:RXRa IVT, anti-PPARg (DBD mutation: PPARg1 K132A/R137A, NR concentration 270 nM, RXRa partner concentration 90 nM). The method in brief: as §1
The test system of assay [14] is PPARg DBDmut IVT, anti-PPARg (DBD mutation: PPARg1 K132A/R137A, NR concentration 270 nM). The method in brief:
as §1

For assay [15], the system named is PPARg homodimer (NR concentration 180 nM). The method in brief: as §1
For assay [16], the system named is PXR:RXRa (NR concentration 270 nM, RXRa partner concentration 90 nM). The method in brief: as §1
Assay [17] concerns PXR homodimer (NR concentration 270 nM). The method in brief:
as §1

Assay [18] deals with RARa:RXR (NR concentration 270 nM, RXRa partner concentration 90 nM). The method in brief: as §1
For assay [19], the system named is RARa homodimer (NR concentration 270 nM). The method in brief:
as §1

Assay [20] relates to RARb:RXRa (NR concentration 270 nM, RXRa partner concentration 90 nM). The method in brief: as §1

Take TGAATGAGGTTAAAGATCACGGAACGTGGCGTCG: the PBM binding z-score in assay [1] was 3.68; in assay [2] it was 2.87; in assay [3] it was -0.664; in assay [4], 2.2; in assay [5], 0.233; in assay [6] it was 5.33. Moreover, the PBM binding z-score in assay [7] turned out to be 7.54; in assay [8], 7.16; in assay [9] it was 6.14; in [10], 7.59; in assay [11], 2.31; in assay [12], 3.53. Further, the PBM binding z-score in [13] is 0.896; in assay [14], 0.358; in [15], 0.7; in [16], 2.94; in [17], -0.299; in assay [18] it was 4.67. Moreover, the figures for the PBM binding z-score in assay [19] and in [20] were 0.0716 and 2.18, respectively.
In the case of CCTACTGGGCCAAAAAGGTCATCGATGCCGATAA, the PBM binding z-score in [1] was 3.69; in assay [2], 4.2; in [3], 2.69; in assay [4] it was 4.33; in assay [5] it was 0.178; in assay [6], 4.93. The PBM binding z-score in assay [7] came out at 4.32; in [8] it was 4.61; in assay [9], 2.07; in assay [10] it was 4.04; in assay [11], 3.54; in assay [12], 4.4. The PBM binding z-score was -0.683 in assay [13]; 0.00778 in assay [14]; 3.39 in assay [15]; 4.69 in assay [16]; 1.58 in assay [17]; 5.26 in assay [18]. Further, the PBM binding z-score stood at 2.06 in assay [19] and 4.53 in assay [20].
Consider TCTATTAGTTGATTAGGGCACCCGAAACAGCGGA, for which the PBM binding z-score in assay [1] is 0.613; in assay [2], 0.698; in [3], 0.336; in [4], 0.367; in [5], 0.572; in assay [6] it was 0.646. The PBM binding z-score is 0.343 in assay [7]; 1.83 in [8]; 3.73 in [9]; 2.91 in assay [10]; 2.25 in assay [11]; 1.68 in assay [12]. In addition, the PBM binding z-score in [13] is 0.695; in assay [14], 1.2; in assay [15], 1.1; in [16], 0.419; in [17], 0.671; in assay [18], 0.573. Moreover, the PBM binding z-score in assay [19] is 1.64; in assay [20], 0.873.
Regarding AGAATGAGGTTATTAAGAACAGGGAATTGCGGTC, the PBM binding z-score in [1] stood at 1.53; in assay [2], 1.45; in assay [3] it was 0.11; in assay [4] it was 1.22; in assay [5], 0.0569; in assay [6] it was 2.3. In addition, the PBM binding z-score in assay [7] was 1.53; in assay [8], 1.67; in assay [9], 0.448; in assay [10] it was 1.02; in assay [11], 3.07; in assay [12] it was 2.57. Further, the PBM binding z-score in assay [13] was 0.828; in assay [14] it was 0.0753; in [15], 0.538; in assay [16] it was 1.13; in [17], 0.548; in assay [18], 1.32. Further, the results for the PBM binding z-score in [19] and in assay [20] were 0.488 and 1.4, respectively.
Regarding CCTATTAGTTGACCATAAGGACAACCGAAGCTCG, the PBM binding z-score was 1.29 in assay [1]; 0.43 in assay [2]; 0.89 in assay [3]; 0.473 in [4]; 1.33 in assay [5]; 0.262 in assay [6]. Besides, the PBM binding z-score in [7] came to 0.871; in [8], 0.107; in [9] it was 0.251; in assay [10], 0.449; in assay [11], 0.245; in assay [12] it was 0.48. The PBM binding z-score is 1.08 in assay [13]; 1.03 in assay [14]; 2.6 in assay [15]; 0.623 in assay [16]; 1.23 in [17]; 1.27 in [18]. In addition, the PBM binding z-score in assay [19] was 2.5; in assay [20], 1.22.
Consider TCTATTAGTTGAAGAGCAACCGACGAGTCCGTTT, for which the PBM binding z-score in assay [1] is 0.119; in assay [2], 0.663; in [3], -0.0692; in [4], 0.436; in assay [5], 0.0793; in assay [6], 0.395. For the same sequence, the PBM binding z-score in assay [7] was -0.0464; in [8] it was 1.45; in assay [9], 3.13; in assay [10], 2.28; in assay [11], 2.11; in assay [12] it was -0.0307. Further, the PBM binding z-score in [13] is -0.198; in assay [14], 0.372; in assay [15], 0.184; in [16], 0.265; in assay [17], 0.467; in assay [18] it was -0.0573. Moreover, the PBM binding z-score was 0.544 in [19] and 0.129 in assay [20].
With TTCCCAAGGTGAAGGTCGTTGATCCCTCTGTAGA, the PBM binding z-score was 2.26 in assay [1]; 2.23 in assay [2]; -0.0326 in assay [3]; 1.74 in assay [4]; -0.362 in assay [5]; 2.26 in [6]. Further, the PBM binding z-score in assay [7] turned out to be 0.674; in [8] it was 1.81; in [9], 0.663; in [10], 1.37; in assay [11], 0.771; in assay [12], 2.06. Also, the PBM binding z-score was -0.218 in [13]; -0.23 in [14]; 1.17 in assay [15]; 1.5 in [16]; 0.155 in [17]; 1.78 in assay [18]. Besides, the PBM binding z-score was -0.438 in assay [19] and 2.2 in [20].

For the origin of these results see the supplement of paper PMC6555819.
